# Screening results from PubChem.
# ALDH1A1 inh: blocks purified human ALDH1A1 activity; P00352; Purified ALDH1A1, NADH fluorescence, propionaldehyde substrate; Potency, µM (series often up to 75.3 µM), hits mostly inhibitors; 220,000 tested, 7.3% active; AID 1030; active = well fitted inhibition curve with a large enough effect, not every such curve was filed as active; inconclusive = small, poorly fitted or top-dose-only effect, or another doubt; inactive = no such curve, though single readings can be large or run the other way
# GoLoco inh red: blocks human Gai1 binding to RGS12 GoLoco peptide, red readout | P63096 | 230,000 tested, 0.44% active | Potency, µM (top dose mostly 61.6 µM), actives largely listed as inhibitors | Gai1:RGS12 GoLoco peptide FP, rhodamine, 10 min; active = well fitted inhibition curve with a large enough effect, not every such curve was filed as active; inactive = no such curve, though single readings can be large or run the other way; also: nearly all actives have a fitted effect of over 30% in size
# Sfp inh: blocks B. subtilis Sfp PPTase activity. Q9F4F7. Biochemical Sfp PPTase activity, qHTS. Potency, µM, most hits filed as inhibitors. 310,000 tested, 3.5% active;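 also: the enzyme is Sfp with the accession as filed and its product quenches rhodamine fluorescence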
#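 Compounds were incubated with enzyme (final 15 nM) for 15 min at room temperature before substrate addition started the reaction. Fluorescence at 525 nm excitation, 598 nm emission was recorded immediately and after 30 minutes.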
# Coupling enz: coupling enzyme interference in Giardia aldolase counter-screen; activity change, negative = inhibition, % at 58.2 µM, hits read low; 290,000 tested, 0.67% active; coupling enzyme system counterscreen, AmpLite Red fluorescence; in the data active = activity change below about -30%
#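 Counterscreen of the coupled detection system alone, without aldolase: glyceraldehyde-3-phosphate coupling enzymes plus AmpLite Red readout. Compounds at 57.5 uM final, 10 min RT preincubation, 20 min RT reaction, fluorescence 525/598 nm.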
# NPSR antag: neuropeptide S receptor (human) antagonism, cAMP; 220,000 tested, 1% active; Potency, µM (highest dose often 38.3 µM), hits mostly inhibitors; AID 1461; CHO-NPSR cells, cAMP TR-FRET, antagonist mode; also: nearly all actives have a fitted effect of over 50% in size
# KDM4E inh: JMJD2E (human) inhibition. B2RXH2. JMJD2E catalytic domain, FDH-coupled NADH fluorescence (FDH is formaldehyde dehydrogenase). Potency, µM (titrated, usually from 57.1 µM), hits mostly inhibitors. 230,000 tested, 1.6% active. AID 2147; active = well fitted inhibition curve with a large enough effect, not every such curve was filed as active; inconclusive = small, poorly fitted or top-dose-only effect, or another doubt; inactive = no such curve, though single readings can be large or run the other way; also: nearly all actives have a fitted effect of over 50% in size
# Target sequence (B2RXH2 1-337 limits assumed): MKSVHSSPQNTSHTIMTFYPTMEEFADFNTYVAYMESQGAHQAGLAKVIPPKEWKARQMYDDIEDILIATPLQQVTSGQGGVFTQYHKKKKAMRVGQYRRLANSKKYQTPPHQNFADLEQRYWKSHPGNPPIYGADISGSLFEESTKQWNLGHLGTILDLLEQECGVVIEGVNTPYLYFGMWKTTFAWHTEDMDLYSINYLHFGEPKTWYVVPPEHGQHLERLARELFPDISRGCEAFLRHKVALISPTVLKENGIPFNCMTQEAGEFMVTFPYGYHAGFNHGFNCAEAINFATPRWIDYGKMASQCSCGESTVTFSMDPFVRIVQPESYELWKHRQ
# A number is an active result; i = inactive; ? = inconclusive; nt = no result shown; ! = not confirmed by another sample. In the library only some 8.5% were active in any assay of this set; here they are far more common. Unless noted, calls follow the shape of the dose curve; as a rule, active = well fitted curve in the direction sought with a large enough effect; inconclusive = small, poorly fitted or top-dose-only effect, or another doubt; inactive = no such curve, though single readings can be large; an effect the other way counts as inactive or inconclusive.
SMILES,ALDH1A1 inh,GoLoco inh red,Sfp inh,Coupling enz,NPSR antag,KDM4E inh
CC(C)(C)OC(=O)NCCCC[C@H](NC(=O)c1[nH]cnc1C(=O)Nc1ccc(Cl)cc1)C(=O)OC(C)(C)C,nt,i,i,i,?,22.4µM
CCCc1nc(SCC(=O)c2ccc(F)cc2)c2ccccc2n1,18µM,i,?,i,?,i
COC(=O)c1ccc(C)c(NC(=O)c2ccc(CN3CCc4ccccc4C3)cc2)c1,nt,nt,?,i,nt,nt
O=C(NCCNC(=O)c1cc(Cl)ccc1Cl)c1ccco1,nt,nt,i,i,nt,nt
CCn1c(C)nc2cc(C(=O)NNC(=O)CCC3CCCC3)ccc21,i,i,i,i,i,i
Cc1nc2nc(-c3cccnc3)[nH]n2c(=O)c1C,17.8µM,i,i,i,i,i
CCC(C)C1C(C#N)=C(N)OC2=C1C(=O)CC(C)(C)C2 (configuration not stated),11.2µM,i,i,i,i,i
Cc1cc(C(=O)CN2C(=O)C3CC=CCC3C2=O)c(C)n1-c1ccccc1 (configuration not stated),22.4µM,i,i,i,i,i
Cc1ncsc1CCOC(=O)c1ccc(Cl)cc1,i,i,i,i,i,i
COc1cc(C(=O)NC(c2ccccc2)c2ccccc2)cc(Cl)c1OC,2µM,i,i,i,i,i
COCCCNC(=O)CN(CCc1ccccc1)S(=O)(=O)c1ccc(OC)cc1,?,i,i,i,i,i
CC1(C)C(c2ccco2)=[N+]([O-])C2(CCCCC2=O)N1O (configuration not stated),i,i,i,i,i,i
CCN1CCN(C(=S)NC(C)c2ccccc2)CC1 (configuration not stated),18.9µM,i,i,i,i,i
COc1ccc(S(=O)(=O)Cc2ccc(C(=O)N3CCN(C(=O)c4ccco4)CC3)o2)cc1,6µM,i,i,i,i,i
Cc1cccc(NC(=S)NNC(=O)c2ccc3c(c2)OCO3)c1,?,i,i,i,i,i
O=C(CSc1ccccn1)Nc1ccc2c(c1)C(=O)c1ccccc1C2=O,25µM,i,i,i,i,i
CC(C)C[C@H](NC(=O)c1nc[nH]c1C(=O)N[C@@H](CCCCNC(=O)OC(C)(C)C)C(=O)OC(C)(C)C)C(=O)OC(C)(C)C,nt,i,i,i,10µM,i
CO/N=C/c1ccc(Oc2ccc([N+](=O)[O-])cc2[N+](=O)[O-])c(OC)c1,i,i,?,i,i,i
CCN(CC)c1ccc(/C=C(\C#N)C(=O)NCc2ccco2)cc1,32µM,i,i,i,?,i
CN(C(Cc1ccc(OS(=O)(=O)c2cccc3cnccc23)cc1)C(=O)N1CCN(c2ccccc2)CC1)S(=O)(=O)c1cccc2cnccc12 (configuration not stated),14µM!,i,i,nt,nt,nt
Cc1ccc(C(=O)NCC(=O)OCC(=O)c2ccc3c(c2)OCCO3)cc1C,?,i,i,i,i,i
O=C1c2ccccc2C(O)(c2ccccc2)N1c1ccncc1 (configuration not stated),nt,i,i,i,i,i
Cc1cccc(N=Cc2[nH]c3ccc(Br)c(Cl)c3c2O)c1,4.5µM,i,i,-33,i,i
COc1ccc(C2CC(c3ccccc3OC(C)=O)=NN2C(C)=O)cc1 (configuration not stated),nt,i,i,i,i,i
CCOc1ccc(C(C)=O)cc1CSc1nnc(-c2cccs2)n1CC1CCCO1 (configuration not stated),8.9µM,i,i,i,i,i
SMILES,ALDH1A1 inh,GoLoco inh red,Sfp inh,Coupling enz,NPSR antag,KDM4E inh
Cc1nc(CNC(=O)CC2C(=O)NCCN2Cc2ccc(F)cc2)cs1 (configuration not stated),nt,nt,i,nt,nt,nt
CCc1ccc(NC(=O)N(CCN2CCOCC2)Cc2ccc3c(c2)CCCN3CC)cc1,?,i,?,i,?,i
CCCCn1c(CNC(=O)C23CC4CC(CC(C4)C2)C3)nnc1SC(C)CC (configuration not stated),i,i,i,i,i,i
Cc1cccc(NC(=O)CC2SC(=O)N(c3ccccc3)C2=O)c1 (configuration not stated),10µM,i,i,i,i,i
CC1(C)OC(=O)C(=CNc2ncccn2)C(=O)O1,?,i,i,i,i,i
CC(C)(C)CN1CCNC(=O)C1CC(=O)NCCc1ccccc1F (configuration not stated),?,i,i,i,i,?
O=S(=O)(c1ccc(NC(=S)NCCC(c2ccccc2)c2ccccc2)cc1)N1CCOCC1,13µM,i,i,i,i,i
NC(=O)CC(NC(=O)Cc1ccc(Cl)cc1)c1ccc(N2CCC(Cc3ccccc3)CC2)c([N+](=O)[O-])c1 (configuration not stated),nt,nt,i,i,nt,nt
Cc1ccc(-c2n[nH]c(=S)n2/N=C\c2ccco2)cc1,i,i,?,i,i,i
Cc1ccc(C(=O)CSc2nnc(C(C)C)n2C)cc1C,i,i,i,i,i,i
COc1ccc(C2=NN(C(=O)CCCC(=O)O)C(c3cn(-c4ccccc4)nc3-c3ccccc3)C2)cc1 (configuration not stated),nt,i,i,i,i,i
Cn1c(N)c(C(=O)COC(=O)c2cc(-c3ccco3)nc3ccccc23)c(=O)n(Cc2ccccc2)c1=O,?,i,45µM,i,i,?
N#CC(C#N)=Cc1ccc(OC(=O)c2ccccn2)cc1,2µM,i,45µM,i,i,18µM
C/C=C/C=C/C(=O)N1CC2(CC(c3cccc(NC(=O)CCCCC)c3)=NO2)C[C@H]1C(N)=O (some centres not stated),nt,i,22µM,i,i,i
CCOC(=O)c1c(N2C(=O)C3C4C=CC(O4)C3C2=O)sc2c1CCCC2 (configuration not stated),2.24µM,i,8.91µM,i,i,i
O=C(CCCc1ccc(-c2ccccc2F)cc1)Nc1ccc(O)cc1,?,i,i,i,nt,i
O=c1c(-c2ccc(F)c(F)c2)nc2cncnc2n1Cc1ccccc1,i,i,i,i,nt,nt
CC1(C)S[C@@H]2[C@H](NC(=O)[C@@H](N)c3ccccc3)C(=O)N2[C@H]1C(=O)O[C@H]1OC(=O)c2ccccc21,2.82µM,i,i,i,nt,?
Clc1cccc(OCCN2CCNCC2)c1,18µM,i,i,i,i,?
O=C(CC(Nc1cccc(Cl)c1Cl)C(=O)O)c1ccccc1 (configuration not stated),0.35µM,i,8.9µM,i,i,?
CCN(Cc1ccncc1)Cc1c(O)ccc2ccccc12,10µM,i,i,-33,i,?
O=C1CCCC(O)=C1N=Nc1c(Cl)cc(C(F)(F)F)cc1Cl,i,i,?,i,i,25µM
Cc1ccccc1NCc1ccccc1O,?,nt,?,-32.9,i,i
CCOc1cc(NC(=S)Nc2ccccc2)c(OCC)cc1NC(=O)c1ccc(OC)cc1,22.4µM,i,i,i,i,i
COc1ccccc1-c1nccc(N2CCN(C)CC2)n1,?,i,i,i,nt,nt
SMILES,ALDH1A1 inh,GoLoco inh red,Sfp inh,Coupling enz,NPSR antag,KDM4E inh
COc1ccc(S(=O)(=O)NCCc2cn3nc(C)c(C)nc3n2)cc1F,nt,nt,i,i,nt,nt
CC(C)[C@H](Nc1ccc(S(=O)(=O)N2CCOCC2)cc1[N+](=O)[O-])C(=O)OCC(N)=O,18µM,i,i,i,i,i
O=C(Nc1ccccc1)NC1(C(=O)NCc2cccs2)CCCCC1,?,i,i,i,i,?
Cc1cccc(NC(=S)NC2CCCC2)n1,?,i,10µM,i,i,i
CC(C)S(=O)(=O)C1=NSC2=NC(=O)/C(=C\c3ccc(-c4cccc(C(=O)O)c4)o3)C(=N)N21,i,i,14µM,i,i,i
CS(=O)(=O)N(CC(=O)NCc1ccncc1)c1cc(Cl)ccc1Cl,i,i,i,i,i,i
